PMC4336329 (PLoS ONE, 2015)
About 14,000 (4.5%) of roughly 310,000 compounds showed an effect of 50% or more. The effect is printed as a negative number. The sample holds strong results, similar compounds and a random draw of the others, so the mix is not that of the screen.

Target: human ether-à-go-go-related gene (hERG) potassium channel (human, UniProt Q12809)
Test: primary screen, population patch clamp on CHO cells stably expressing hERG; higher = less effect of the substance
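Note: peak tail current of the secondary pulse compared with the same well before compound.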

human ether-à-go-go-related gene (hERG) potassium channel, sequence (Q12809 whole entry, looked up): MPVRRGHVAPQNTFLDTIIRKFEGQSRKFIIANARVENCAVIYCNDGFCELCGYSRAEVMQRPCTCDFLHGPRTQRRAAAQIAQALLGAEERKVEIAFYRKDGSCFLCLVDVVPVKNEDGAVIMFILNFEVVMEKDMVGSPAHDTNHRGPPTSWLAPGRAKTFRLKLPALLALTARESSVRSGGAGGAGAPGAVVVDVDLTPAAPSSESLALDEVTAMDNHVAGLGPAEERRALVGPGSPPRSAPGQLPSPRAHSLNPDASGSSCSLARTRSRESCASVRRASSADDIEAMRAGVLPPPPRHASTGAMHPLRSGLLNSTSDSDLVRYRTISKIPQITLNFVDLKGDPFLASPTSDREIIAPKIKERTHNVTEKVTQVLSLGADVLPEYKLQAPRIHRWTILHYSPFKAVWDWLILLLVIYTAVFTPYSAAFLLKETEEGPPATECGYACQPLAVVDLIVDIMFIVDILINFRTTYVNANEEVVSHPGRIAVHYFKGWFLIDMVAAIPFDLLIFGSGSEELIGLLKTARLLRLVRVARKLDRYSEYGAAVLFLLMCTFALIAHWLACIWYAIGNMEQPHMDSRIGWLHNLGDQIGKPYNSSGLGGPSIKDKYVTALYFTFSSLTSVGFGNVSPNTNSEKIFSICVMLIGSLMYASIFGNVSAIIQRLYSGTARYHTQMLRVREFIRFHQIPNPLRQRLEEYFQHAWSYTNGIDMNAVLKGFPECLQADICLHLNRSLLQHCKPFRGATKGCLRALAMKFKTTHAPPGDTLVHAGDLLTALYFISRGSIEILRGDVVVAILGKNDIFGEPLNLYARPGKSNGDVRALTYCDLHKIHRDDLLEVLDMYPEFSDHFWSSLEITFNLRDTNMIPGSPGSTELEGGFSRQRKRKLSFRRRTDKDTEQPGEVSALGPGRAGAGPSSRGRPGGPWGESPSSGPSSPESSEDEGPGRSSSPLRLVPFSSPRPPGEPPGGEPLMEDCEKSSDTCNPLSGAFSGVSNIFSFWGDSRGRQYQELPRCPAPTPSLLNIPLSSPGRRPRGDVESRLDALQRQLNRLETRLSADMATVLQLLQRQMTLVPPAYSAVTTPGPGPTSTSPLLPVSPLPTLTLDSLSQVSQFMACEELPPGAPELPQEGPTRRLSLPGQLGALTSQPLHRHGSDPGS

Row | Compound | hERG current change (%, negative = inhibition) at 10uM
1 | COc1cccc(NC(=O)c2nnn(CC(=O)Nc3cc(C)cc(C)c3)c2N)c1 | 13.5%
2 | Cc1cc(-c2ccc(C)c(S(=O)(=O)NCC3CCN(Cc4ccc(F)cc4)CC3)c2)on1 | -66.2%
3 | CCOC(=O)Nc1ccc2c(c1)N(C(=O)CCN(C)C)c1ccccc1CC2 | -40.7%
4 | O=C(O)C1CC(=O)N(CCc2ccc(F)cc2)C1 (centres unmarked) | -8.39%
5 | Cc1cccc2cc(COC(=O)c3ccccc3)c(=O)[nH]c12 | -0.867%
6 | Cc1cc(C)cc(OCC(=O)N2N=C(c3cccnc3)CC2(O)C(F)(F)F)c1 (centres unmarked) | -15.3%
7 | CCc1cc2c(NCCN3CCCCC3)ncnc2s1.Cl | -71.9%
8 | CNC(=O)/C(C#N)=C/c1c(N2CC(C)OC(C)C2)nc2ccccn2c1=O (centres unmarked) | 1.43%
9 | COc1ccc(S(=O)(=O)N2CCCOC2CNC(=O)C(=O)NCCCn2ccnc2)cc1 (centres unmarked) | -3.17%
10 | N#Cc1ncc(-c2ccc3c(c2)OCCOCCOCCOCCOCCO3)nc1C#N | -75.3%
11 | CCn1cc(C(=O)N2CCN(c3ccccc3OC)CC2)c2cc(OC)c(OC)cc2c1=O | -1.96%
12 | COc1ccccc1NS(=O)(=O)c1cc2c(cc1C)NC(=O)CO2 | -7.43%
13 | COC(=O)C1Cc2c([nH]c3ccccc23)C(C)N1 (centres unmarked) | -9.61%
14 | O=C(Nc1ccncc1)c1cc(S(=O)(=O)N2CCOCC2)ccc1Cl | -46.6%
15 | c1ccc(-c2nn3nnnc3c3ccccc23)cc1 | -71.8%
16 | ClCc1csc(N/N=C/c2cccs2)n1 | 11.8%
17 | CC(C)CN(CC(C)C)C(=O)CN1C(=O)NC2(CCc3ccccc3C2)C1=O (centres unmarked) | -8.61%
18 | O=c1ccn(Cc2ccc(F)cc2)c2ccnc(C(F)(F)F)c12 | -25.9%
19 | COc1cccc(NC(=O)CN(C)C(=O)c2cc(S(=O)(=O)NCc3ccccc3)ccc2C)c1 | -71.1%
20 | Cc1ccc(S(=O)(=O)Nc2nc(CN3CCOCC3)nc3sc(C)c(C)c23)cc1 | -43%
21 | CSCC(=O)N1CCCC(N2CCN(c3ccc(F)cc3)CC2)C1 (centres unmarked) | -22.9%
22 | O=C(CN1CCN(Cc2ccc(F)cc2Cl)C1=O)NCCCN1CCOCC1 | -2.72%
23 | CCCCOc1cccc(C(=O)Nc2ccc(NC(=O)c3ccco3)cc2)c1 | 8.63%

Row | Compound | hERG current change (%, negative = inhibition) at 10uM
24 | CC(/C=N/NC(=O)c1nnn(-c2nonc2N)c1C(C)C)=C\c1ccco1 | 8.07%
25 | O=C(O)[C@@H]1CCCN(S(=O)(=O)c2cccc3cccnc23)C1 | 11.6%
26 | Cc1ccc(SCC(=O)OCC(=O)N(C)C2CCS(=O)(=O)C2)cc1C (centres unmarked) | -11.5%
27 | COc1cc(CN2CCN(c3cc(C)ccc3C)CC2)cc([N+](=O)[O-])c1O | 7.26%
28 | O=C(OCC(=O)N1CCCCC1)c1ccc2c(c1)C(=O)N(Cc1ccco1)C2=O | -28%
29 | CCOC(=O)N1CCN(C(=O)c2ccc3c(c2)N(C)C(=O)/C(=C\c2ccc(OCC)c(OC)c2)S3)CC1 | -32.5%
30 | CCN(CC(=O)NCc1ccc(F)cc1)CC(=O)Nc1ccccc1-c1ccccc1 | -16%
31 | COc1cc(C)c(CN2CC=C(c3ccc(F)cc3)CC2)cc1C | -37.2%
32 | O=C(CCCc1ccccc1)Nc1ccnn1C1CCN(Cc2ccc(Cl)cc2)CC1 | -74.8%
33 | Cc1ccc(C(=O)N2CCCC(N3CCN(c4cccc(C(F)(F)F)c4)CC3)C2)s1 (centres unmarked) | -51%
34 | NC(=S)Cc1nc2n(n1)Cc1ccccc1-2 | 21.6%
35 | CC1CC(c2ccccc2)n2nc(NC(=O)c3ccco3)nc2N1 (centres unmarked) | 24.6%
36 | Cc1oc(-c2ccc(Cl)cc2)nc1CN1CCCC(C(=O)NCCCN2CCCC2=O)C1 (centres unmarked) | -30.8%
37 | O=C(Cn1c(=O)n(CC2CCCO2)c(=O)c2ccccc21)c1ccc(Cl)c(Cl)c1 (centres unmarked) | -16.4%
38 | O=C1CCCC(O)=C1N=Nc1ccc(S(=O)(=O)N2CCOCC2)cc1 | 2.06%
39 | NC(N)=N/N=C/c1cn(-c2ccccc2)nc1-c1cccs1.O=[N+]([O-])O | -62.1%
40 | O=C(CN1C(=O)NC2(CCCCCC2)C1=O)N1CCC(Cc2ccccc2)CC1 | -24.4%
41 | CSCCC(NC(=O)c1ccccc1Cl)C(=O)NNC(=O)c1csc(N2CCOCC2)n1 (centres unmarked) | -29.9%
42 | COC(=O)COc1ccc2cccc(-n3cnnn3)c2c1 | 12.5%
43 | Cc1ccccc1NC(=S)NC(NC(=O)CF)C(Cl)(Cl)Cl (centres unmarked) | 2.77%
44 | CN1CCN(CC(=O)Nc2ccc(Cl)cc2Cl)CC1 | -69.4%
45 | CCC1CCCCN1c1cc(C)nc2cc(-c3cccc(C)c3)nn12 (centres unmarked) | -1.65%
46 | COc1ccc(NC(=O)C2C3C=CC4(O3)C2C(=O)N(CCN2CCCCC2C)C4C(=O)NC2CCCC(C)C2C)cc1 (centres unmarked) | -22.4%

Row | Compound | hERG current change (%, negative = inhibition) at 10uM
47 | COc1cccc(CN2CCN(C3CCOCC3)CC2CCO)c1 (centres unmarked) | 0.171%
48 | Cc1ccsc1C(=O)N1CCN(c2ncccn2)CC1 | 7.76%
49 | CC1CN(S(=O)(=O)c2ccc(C(=O)N(CCCN(C)C)c3nc4c(Cl)cccc4s3)cc2)CC(C)O1.Cl (centres unmarked) | -36.7%
50 | O=C(c1ccccc1-c1nc(-c2ccc(Cl)cc2)no1)N1CCCC1 | 0.639%
51 | COc1cc(CNCc2ccccn2)ccc1OCc1ccc(Cl)cc1Cl.Cl | -58.1%
52 | O=C(NCc1ccco1)/C(=C/c1ccccc1)NC(=O)c1ccco1 | 4.72%
53 | CCSc1nnc(NC(=O)CSc2nc3c(c(=O)n2CC)SC(C)C3)s1 (centres unmarked) | 6.95%
54 | COC(=O)CSC1=C(C#N)C(c2ccccc2OC)C(C(=O)OC)C(=O)N1 (centres unmarked) | 15.6%
55 | Cc1cc(C(=O)COC(=O)C(C)NC(N)=O)c(C)n1Cc1ccco1 (centres unmarked) | 10.5%
56 | COC(=O)c1ccc(C2/C(=C(\O)c3ccc4c(c3)OCCO4)C(=O)C(=O)N2CCCN(C)C)cc1 (centres unmarked) | -55.9%
57 | Cc1ccc(C)c(-n2cc(CN3CCNC(=O)CC3)c(-c3ccccc3)n2)c1 | -43.5%
58 | CSCCC(NC(=O)COc1cccc2ccccc12)C(=O)O (centres unmarked) | 0.83%
59 | C=CCNC(=O)CCCOc1cc(C)ccc1C | -9.84%
60 | COc1ccc(NC(=O)/C(C#N)=C\c2cc(C)n(-c3ccc4c(c3)OCO4)c2C)cc1 | 3.77%
61 | CC(C)=CC(=O)OCC(=O)Nc1cc([N+](=O)[O-])ccc1F | 0.461%
62 | O=C(CN1CCOCC1)Nc1ccc(F)cc1 | 2.97%
63 | O=C1CC(N(Cc2cccs2)C(=O)Nc2ccccc2)C(=O)N1c1ccc(Cl)cc1 (centres unmarked) | -22.6%
64 | CN1CCN(c2ccccc2NC(=O)C(Cc2ccccc2)n2cccc2)CC1 (centres unmarked) | -65.6%
65 | Nn1c(SCc2ccccc2)nnc1C1CCCCC1 | 7.68%
66 | COC(=O)c1ccc(COc2cccc3c2OC(C)(C)C3)cc1 | 28.7%
67 | CN(C)CCSc1nc(-c2ccccc2)nc2c1CCCC2 | -51.3%
68 | Cc1cc(-c2ccc(C)c(S(=O)(=O)NCCCN(Cc3ccccc3)C(C)C)c2)on1 | -36.9%
69 | CCN(CC(=O)Nc1ccc(S(=O)(=O)N2CCOCC2)cc1)Cc1ccccc1 | -16.5%

Row | Compound | hERG current change (%, negative = inhibition) at 10uM
70 | CCOc1ccc(N2CC(C(=O)Nc3ccccc3F)CC2=O)cc1 (centres unmarked) | -13.5%
71 | CN(C)S(=O)(=O)c1ccc(NC(=O)CN2CCN(c3ccccn3)CC2)cc1 | 13.9%
72 | c1ccc(CN2CCc3nc4ccccc4cc3C2)cc1 | -4.62%
73 | Cn1c(=O)n(C)c2cc(NS(=O)(=O)c3ccccc3)ccc21 | 4.09%
74 | CN1CCN(C(=O)CN(CCc2ccccc2)S(C)(=O)=O)CC1 | 11%
75 | CCN1CCN(c2ccc([N+](=O)[O-])cc2C(=O)c2ccc(Cl)cc2)CC1 | -72.8%
76 | Cc1ccc2nc(Cl)c(CN(C(=O)c3cnccn3)C3CCCCC3)cc2c1 | -24.7%
77 | Cc1ccc2c(C)nc(Nc3ncc4c(n3)CCCC4=O)nc2c1 | -12.4%
78 | CC(Nc1cc(C)cc(C)c1)=[N+](C)CCNS(=O)(=O)c1ccc(Cl)cc1.[I-] | -48.5%
79 | O=C(O)c1ccc(SCc2cnc(Cl)s2)cc1 | -70%
80 | Cc1ccc(-c2ccc(CCC(=O)O)o2)cc1 | 14.5%
81 | CCN(CC)S(=O)(=O)c1ccc2c(c1)nc(CCC(=O)OCC(=O)Nc1cc(OC)cc(OC)c1)n2C | -48.5%
82 | CC(C)CCC(CCNCc1ccccn1)c1ccc2c(c1)OCO2.Cl (centres unmarked) | -75.5%
83 | CN(CC(=O)Nc1ccccc1Cl)C(=O)c1ccc(COc2ccccc2)cc1 | -12.9%
84 | O=C(Cc1ccccc1)NCc1nc2ccccc2[nH]1 | -6.31%
85 | CC1(CCc2ccc3c(c2)OCO3)NCCc2c1[nH]c1ccccc21.Cl (centres unmarked) | -85.8%
86 | CCOc1ccc(CN2CCN(C(=O)Cc3ccccc3)CC2)cc1.O=C(O)C(=O)O | -44.1%
87 | COc1cccc2sc(N(CCCN(C)C)C(=O)C(c3ccccc3)c3ccccc3)nc12.Cl | -72.7%
88 | CCOc1ccc2nc(SC3CC(=O)N(c4ccc(C)cc4)C3=O)sc2c1 (centres unmarked) | -6.29%
89 | CCOC(=O)c1c(C)[nH]c(C)c1S(=O)(=O)N(C)CC(=O)Nc1ccccc1C | 14.4%
90 | CN(Cc1cccnc1)C(=O)Cc1ccc(NS(=O)(=O)c2cccc(C(F)(F)F)c2)cc1 | -57.6%
91 | Cc1ccc2[nH]c(O)c(N=NC(N)=S)c2c1 | 19.3%
92 | C=CCn1c(C)cc(-c2csc(NC(=O)CCc3nc4ccccc4c(=O)[nH]3)n2)c1C | -23.8%
